{"source": "PubChem BioAssay (NCI)", "note": "This is part of a sample that, as a whole, favours compounds with a hit. Of some 83,000 tested, about 20% had one in any assay.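 Method: cells in 96-well plates; compound added at one concentration; 48 h incubation; percent growth measured; values under 10 scored active.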 Calls of active or inactive are those of the source. *1 amine or outer side, *2 acyl side, *3 side chain or, on linkers, in order; H or OH if unused. Where a SMILES comes first, the peptide text is derived from it. Bridges are numbered along the chain shown (N, C = ends). Roman numbers before positions name the chains, in order. [ ]: non-standard residue; d: D form. The star is where a group is joined. ξ: configuration not given here. Actinocin(1to9) = Cc1c2oc3c(C)ccc(C(=O)[*:2])c3nc-2c(C(=O)[*:1])c(N)c1=O; X5 = CCC(=O)CC1CC(C)CC(C(=O)[*:2])N1[*:1]; NMeV = CN[CH](C(=O)O)C(C)C; X4 = CCCCCCCCC(C)C(=O)*; ξD = NC(CC(=O)O)C(=O)O; Aib = CC(C)(N)C(=O)O; X6 = CC(CN(C)CCO)N*; Sar = CNCC(=O)O", "data": [{"tested_on": "NCI-H322M lung", "test": "NCI-60 one-dose screen, 48 h (100 = growth as untreated, 0 = no growth, -100 = all killed)", "conditions": "10 µM unless noted", "protocol": "Growth inhibition of the NCI-H322M human Non-Small Cell Lung tumor cell line is measured as a screen for anti-cancer activity. Cells are grown in 96 well plates and exposed to the test compound for 48 hours. Compounds are tested at a single concentration, which is 10^-5 M for most compounds. The reported endpoint is percent growth (GI% or GIPRCNT), where numbers from 0 - 100% represent growth inhibition, and numbers from -100% - 0 represent cell death. For example, a value of 40 represents 60% growth inhibition. A value of 0 means no net growth occurred over the course of the experiment. A value of -40 indicates 40% of cells at the beginning of the experiment died by the end of the experiment. A value of -100 means all cells are dead at the end of the experiment.\nNCI-60 Human Tumor Cell Lines Screen was performed using the standard one-dose NCI protocol, which is described in more detail at https://dtp.cancer.gov/discovery_development/nci-60/default.htm.\nCompounds with GIPRCNT values below 10 were considered active. Activity score was based on GIPRCNT using the following formula: […]\nScore is 0 for GIPRCNT values of 100 or above, 50 for GIPRCNT values of 0, and 100 for GIPRCNT values of -100.", "values": [{"compound": "COC(=O)C(=[N+]=[N-])C(=O)c1ccc([N+](=O)[O-])o1", "growth": "103% (inactive)"}, {"compound": "O=C(c1ccc(O)c(Br)c1)c1ccc(O)c(Br)c1", "growth": "113% (inactive)"}, {"compound": "Cc1nc([N+](=O)[O-])c(Sc2nncc(-c3ccccc3)n2)n1C", "growth": "92.1% (inactive)"}, {"compound": "CN1CCC(CN2c3ccccc3Sc3ccccc32)C1", "note": "(stereo not given)", "growth": "86.3% (inactive)"}, {"compound": "O=C(Nc1ccc(Cl)c(Cl)c1)Nc1ccccc1O", "growth": "87.3% (inactive)"}, {"compound": "CC(=O)N1CC(=O)NC1=S", "growth": "102% (inactive)"}, {"compound": "CCOc1ccc(C(C[N+](=O)[O-])Sc2ccccc2N)cc1", "note": "(stereo not given)", "growth": "88.2% (inactive)"}, {"compound": "NCC(=O)NC(CC(=O)O)C(=O)O", "note": "(stereo not given) (H-Gly-[ξD]-OH)", "growth": "104% (inactive)"}, {"compound": "CN(C)c1ccc(/C=C/c2cc[n+](C)c(/C=C/c3ccc(N(C)C)cc3)c2)cc1", "growth": "-9.9% (active)"}, {"compound": "C(=N\\Nc1ccc2ccccc2n1)/c1ccccn1", "growth": "-5.75% (active)"}, {"compound": "COc1ccc2nc3cc(Cl)ccc3c(NCCCCCN3CCCCC3)c2c1", "growth": "-34% (active)"}, {"compound": "O=C(OC12CC3CC(CC(C3)C1)C2)c1ccc(NCc2cc(O)ccc2O)cc1", "growth": "47.6% (inactive)"}, {"compound": "CC(C)Nc1ccc(Nc2ccc(NC(C)C)cc2)cc1", "growth": "84.6% (inactive)"}, {"compound": "CCCCCCCCC(C)C(=O)N1CCCC1C(=O)N1C(CC(=O)CC)CC(C)CC1C(=O)NC(C)C(=O)NC(C)(C)C(=O)NC(C)(C)C(=O)NC(C(=O)NC(C)C(=O)NC(C)(C)C(=O)NC(C)(C)C(=O)NC(C)CN(C)CCO)C(C)CC", "note": "(stereo not given) (X4-P[X5]A[Aib][Aib]IA[Aib][Aib]-X6; configuration not given here)", "growth": "21.2% (inactive)"}, {"compound": "N#CC(=C1SCS1)[N+](=O)[O-]", "growth": "70.7% (inactive)"}, {"compound": "CCCCCCC1N=C(N)N=C(N)N1c1cccc(Cl)c1", "note": "(stereo not given)", "growth": "43% (inactive)"}, {"compound": "Oc1ccc(Nc2ccc3ccccc3c2)cc1", "growth": "33.9% (inactive)"}, {"compound": "NC(=Nc1nc(-c2ccccn2)cc2ccccc12)c1ccccn1", "growth": "21.6% (inactive)"}, {"compound": "Oc1ccc(Cl)cc1Cc1cc(Cl)ccc1O", "growth": "79.6% (inactive)"}, {"compound": "COc1cc2c(c(OC)c1OC)-c1ccc(NCc3ccccc3)c(=O)cc1[C@@H](NC(C)=O)CC2", "growth": "50.1% (inactive)"}, {"compound": "Nc1nc2ncc(CNc3ccc(C(=O)NC(CCC(=O)NC(CCC(=O)NC(CCC(=O)NC(CCC(=O)NC(CCC(=O)O)C(=O)O)C(=O)O)C(=O)O)C(=O)O)C(=O)O)cc3)nc2c(=O)[nH]1", "note": "(stereo not given)", "growth": "97.5% (inactive)"}, {"compound": "CC1(C)OCC(COC(c2ccccc2)(c2ccccc2)c2ccccc2)O1", "note": "(stereo not given)", "growth": "92.2% (inactive)"}, {"compound": "O=C1C=CC(O)=CC1=P(c1ccccc1)(c1ccccc1)c1ccccc1", "growth": "83.3% (inactive)"}, {"compound": "Cc1ccc(Nc2ccc(O)c3c2C(=O)c2c(O)ccc(Nc4ccc(C)cc4)c2C3=O)cc1", "growth": "128% (inactive)"}, {"compound": "N=C1C=C(N)C(=O)c2ccccc21", "growth": "-88.4% (active)"}, {"compound": "CCCCCCCCCCCC[S+](C)CC(=O)[O-]", "note": "(stereo not given)", "growth": "89.4% (inactive)"}, {"compound": "CCCCCCCCCCCC1N=C(N)N=C(N)N1c1cccc(Br)c1", "note": "(stereo not given)", "growth": "54.4% (inactive)"}, {"compound": "CCCCOS(=O)(=O)c1ccccc1", "growth": "98% (inactive)"}, {"compound": "CCCCCCCCCCCC(=O)OC(C)C(=O)NCCCC", "note": "(stereo not given)", "growth": "91.7% (inactive)"}, {"compound": "Cc1oc2c(C)c3oc(=O)cc(C)c3cc2c1CCl", "growth": "75.9% (inactive)"}, {"compound": "Cc1cc(C)c(C#N)c(Sc2nc(C)c([N+](=O)[O-])c(C)c2C#N)n1", "growth": "83.6% (inactive)"}, {"compound": "CCC(C)C1NC(=O)C(NC(=O)c2c3nc4c(C(=O)NC5C(=O)NC(C(C)CC)C(=O)N6CCCC6C(=O)N(C)CC(=O)N(C)C(C(C)C)C(=O)OC5C)ccc(C)c4oc-3c(C)c(=O)c2N)C(C)OC(=O)C(C(C)C)N(C)C(=O)CN(C)C(=O)C2CCCN2C1=O", "note": "(stereo not given) (I: TIP[Sar][NMeV] / II: TIP[Sar][NMeV]; ester I:1-I:C, II:1-II:C; linker I:N-II:N via Actinocin(1to9); configuration not given here)", "growth": "-2.5% (active)"}, {"compound": "CCC1CCCCN1C(=S)N/N=C(\\C)c1ccccn1", "note": "(stereo not given)", "growth": "8.13% (active)"}, {"compound": "N#CCc1cccc2ccccc12", "growth": "106% (inactive)"}, {"compound": "CN1CSC(=S)N(Cc2ccccc2)C1", "growth": "102% (inactive)"}, {"compound": "Cc1cc2nc(CC(=O)c3ccncc3)c(=O)[nH]c2cc1C", "growth": "95.9% (inactive)"}, {"compound": "C/C=C/c1cc2c(c(=O)o1)C(=O)[C@@H](O)[C@H](C)O2", "growth": "94.6% (inactive)"}, {"compound": "CN=C(N)N/N=C(\\C)c1ccc2c(c1)Cc1ccccc1-2", "growth": "-85% (active)"}, {"compound": "NC(CS/C(Cl)=C/Cl)C(=O)O", "note": "(stereo not given)", "growth": "73.5% (inactive)"}, {"compound": "Cc1ccc(NC2=CC(=O)C(=O)c3ccccc32)cc1", "growth": "-12.5% (active)"}]}]}
